From PubChem BioAssay
NS1 function inh: qHTS Assay for Inhibitors of Influenza NS1 Protein Function | Potency, µM (titrated, usually from 46.1 µM) | 270,000 compounds, 0.4% hits; calls by dose curve; note: actives are rising curves; nearly all actives have a fitted effect of over 50% in size
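Compounds were scored for reversing the slow growth caused by influenza A NS1 in S. cerevisiae, measured by optical density at 600 nm. Assay medium contained 2% galactose at pH 6.0; NS1-free yeast of the same strain were the positive control.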
Pf growth 48h: Primary qHTS for delayed death inhibitors of the malarial parasite plastid, 48 hour incubation; 310,000 compounds, 5.9% hits; Potency, µM (top dose mostly 28.7 µM), actives largely listed as inhibitors; P. falciparum luciferase growth in erythrocytes, 48 h
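Here the parasites carry a stable luciferase gene and grow inside erythrocytes in Albumax-based RPMI medium with compound for one erythrocytic cycle. Activity is scored as loss of luminescent signal.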
HCV inhibitor: qHTS Assay for Inhibitors of Hepatitis C Virus (HCV). Huh7.5.1 HCVcc-Cre infection, luciferase reporter, 44 h. Potency, µM (series often up to 41.8 µM), usual class: inhibitors. 340,000 compounds, 3.4% hits. AID 651820, 2012
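Luciferase read-out (15 sec integration) after a 15 min room-temperature substrate step quantifies HCVcc-Cre infection. Cells, 1,000 per well, had compound added 4 h post-plating, then virus at ~0.5 moi, and were cultured 44 h.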
AMA1 RON2 block: qHTS for Inhibitors of AMA1-RON; Towards Development of Antimalarial Drug Lead: Primary Screen. AlphaScreen AMA1-biotinylated RON2 peptide binding. Potency, µM (top dose mostly 58.2 µM), hits mostly inhibitors. 360,000 compounds, 0.2% hits. AID 720542, 2013; note: nearly all actives have a fitted effect of over 45% in size
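AMA1 (3D7) with his tag at 25 nM final met compounds first, then biotinylated RON2 peptide at 25 nM; detection used donor plus acceptor beads, 10 µg/mL apiece, read by AlphaScreen after 30 min at room temperature.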
Pf growth 96h: Primary qHTS for delayed death inhibitors of the malarial parasite plastid, 96 hour incubation; Potency, µM (highest dose often 28.7 µM), hits mostly inhibitors; 320,000 compounds, 6.9% hits; P. falciparum luciferase reporter growth, 96 h
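96 h incubation, 37 C, 5% CO2, of luciferase-reporter P. falciparum-infected RBCs (2% hematocrit, 0.05% parasitemia final) with test compounds; endpoint luminescence.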
SARS PLP yeast: qHTS of Yeast-based Assay for SARS-CoV PLP. S. cerevisiae expressing SARS-CoV PLpro, growth rescue. Potency, µM (doses to about 32.9 µM), usual class: activators. 330,000 compounds, 0.19% hits. AID 485353, 2010; calls by dose curve; note: nearly all actives have a fitted effect of over 55% in size
Hits are given with their value; – = inactive; ? = inconclusive; · = no result shown; [ ] = another dose, or the depositor's remark. Sampled rows, rich in hits. Any-hit rate of the full collection: about 12%. Unless noted, calls come from the whole dose curve; as a rule, active = well fitted curve in the direction sought with a large enough effect; inconclusive = small, poorly fitted or top-dose-only effect, or another doubt; inactive = no such curve, though single readings can be large; an effect the other way counts as inactive or inconclusive.

SMILES	NS1 function inh	Pf growth 48h	HCV inhibitor	AMA1 RON2 block	Pf growth 96h	SARS PLP yeast
O=C(COC(=O)/C=C/c1cccc(C(F)(F)F)c1)NC(=O)NCc1ccco1	·	·	?	–	·	–
CCN(CC)S(=O)(=O)c1ccc(C(=O)N(c2ccc(C)cc2)C2C=CS(=O)(=O)C2)cc1 (configuration not stated)	·	–	–	–	?	–
CC1CCCN(C(=O)COC(=O)c2cc([N+](=O)[O-])ccc2N2CCOCC2)C1 (configuration not stated)	·	–	32µM	–	–	–
COc1ccc(OC)c(NC(=O)COC(=O)C2CCCCC2)c1	·	·	–	–	·	–
O=S1(=O)N[C@H]2CC[C@@H]3NS(=O)(=O)N[C@H]4CC[C@H](N1)N4S(=O)(=O)N23	–	·	·	·	·	·
O=S(=O)(c1ccccc1)N1CCN(c2nnc(-c3ccccc3)c3ccccc23)CC1	–	?	–	–	4.15µM	–
NCC1CCC(N)C(O[C@@H]2C(O)[C@H](O[C@H]3OC(CO)C(O)C(N)C3O)[C@@H](N)C[C@H]2N)O1 (some centres not stated)	·	–	·	·	?	·
CCOC(=O)c1cccc(NC(=O)CSc2nnc(COc3ccccc3C)o2)c1	–	–	–	–	7.4µM	–
O=C(COC(=O)c1cccnc1Cl)Nc1ccc(N2CCCCC2)cc1	·	–	–	–	–	–
O=C(CN1C(=O)NC2(CCCC2)C1=O)Nc1cccc(-c2nnc3n2CCCCC3)c1	–	–	–	–	7.4µM	–
CCOC(=O)N1CCN(S(=O)(=O)N2CCCC(C(=O)NCc3cccc(OC)c3)C2)CC1 (configuration not stated)	–	–	–	–	6.6µM	–
COc1cc(C(=O)COC(=O)c2cc([N+](=O)[O-])ccc2N2CCOCC2)ccc1OC(F)F	·	?	1.1µM	–	?	–
CCOC(=O)c1cnc2ccc(C)cc2c1NCCN1CCOCC1	–	12µM	–	–	–	–
CCC(C)NCCC(=O)Nc1ccc(Cl)c(S(=O)(=O)Nc2ccc(Cl)cc2)c1 (configuration not stated)	·	10.4µM	?	–	9.28µM	–
Cc1cccn2c(=O)c(-c3nnn[nH]3)cnc12	·	–	·	·	?	·
Cc1c(C(=O)NCC(c2ccco2)N2CCCC2)sc2ccccc12 (configuration not stated)	·	·	–	–	·	·
CCC1CCCCN1CCCNC(=O)c1cn(CC)c2ccc(S(=O)(=O)N(C)C3CCCCC3)cc2c1=O (configuration not stated)	–	?	?	–	?	–
COc1ccccc1OCCCC(=O)Nc1nnc(C2CCCO2)s1 (configuration not stated)	–	–	–	–	–	–
CCOC(=O)c1[nH]c2ccc(Br)cc2c1NC(=O)CCN1CCOCC1	–	–	–	–	?	–
CCCN1CCN(C(=O)CN2C(=O)COc3ccc(S(=O)(=O)N(CC)CC)cc32)CC1	–	–	–	–	2.9µM	–
CC1(C(=O)Nc2ccccc2Br)CCN1C(=O)Cc1ccccc1Cl (configuration not stated)	·	·	·	–	·	·
CCn1c(CN2CCN(C(c3ccccc3)c3ccccc3)CC2)nc2c1c(=O)n(C)c(=O)n2C	–	·	?	–	3.3µM	–
COc1ccc(N(CC(=O)N2CCN(C)CC2)S(=O)(=O)c2cc(C)ccc2OC)cc1Cl	–	–	–	–	8.3µM	–
CCCNC(=O)c1ccc(N2CCC3(CC2)CC(c2ccccc2)=NO3)c(NC(=O)c2ccc(Br)cc2)c1	–	?	?	–	1.9µM	–
O=C(NC1CCCCC1)C(C1CC1)n1c(=O)c(-c2cc3ccccc3[nH]2)nc2ccccc21 (configuration not stated)	·	·	·	–	·	·
SMILES	NS1 function inh	Pf growth 48h	HCV inhibitor	AMA1 RON2 block	Pf growth 96h	SARS PLP yeast
CC(C)c1ccc(C(=O)Nc2ccc(S(=O)(=O)NC3=NCCCCC3)cc2)cc1	·	·	·	–	·	·
O=S(=O)(/C=C/C=C/S(=O)(=O)c1ccccc1)c1ccccc1	·	·	8.91µM	–	·	·
Cc1c(N=C/C=C2\N(C)c3ccccc3C2(C)C)c(=O)n(-c2ccccc2)n1C	–	–	–	–	4.1µM	–
O=C(O)c1c(C(=O)O)c(-c2ccc(F)cc2)n2c1CCC2	–	–	–	–	–	–
Cc1cc(C)c(C(=O)CSc2nnc(-c3cccnc3)n2C)c(C)c1	–	11.7µM	–	–	·	–
CS(=O)(=O)Cc1ccc(C(=O)N(CCc2ccccc2)Cc2ccccc2)cc1	–	–	–	–	–	–
Cc1cc(C)c2nc(SC(C)C#N)cc(C)c2c1 (configuration not stated)	–	·	10µM	–	–	–
C[C@@H]1CCCCO[C@@H](CN(C)S(C)(=O)=O)[C@@H](C)CN([C@H](C)CO)C(=O)c2cc(N(C)C)ccc2O1	·	·	·	–	·	·
CCN1CCc2c(OCC(=O)Nc3ccc4c(c3)OCCO4)cccc2C1=O	–	–[1.15 µM]	·	·	6.6µM	–
COCCN(CC(=O)Nc1cccc(C)c1C)C(=O)c1cc(-c2ccncc2)nc2ccccc12	·	10µM	–	–	8.3µM	–
Cn1nc(C(F)(F)F)c2cc(NC(=O)OCc3ccc(F)cc3)sc21	–	–	10µM	–	?	–
CCc1cc(=O)oc2c3c(cc(OCC(=O)NCCCC(=O)O)c12)OC(C)(C)CC3	–	?	–	–	?	–
CC(=O)n1cc([C@H]2C=C(C(N)=O)O[C@@H](OCc3ccc(CO)cc3)C2)c2ccccc21	·	·	2.8µM	–	·	·
CC(C)C1C(c2ccccc2)N(C)C(c2ccccc2)CC1(O)c1ccccc1 (configuration not stated)	–	?	–	–	·	–
O=C(NC1CC1)C1=NOC(CNc2ncc(C(F)(F)F)cc2Cl)C1 (configuration not stated)	–	·	?	–	11.7µM	–
Cc1ccc(Cn2c(=O)n(-c3ccccc3)c(=O)c3ccc(C(=O)NCc4ccco4)cc32)cc1	–	?	–[8.37 µM]	–	–	–
